Test results from the supplement of paper PMC5499739.
The full ranking holds about 16,000 sequences; the median of “Z-score” is about -0.37, and the highest 2% start at about 3.2. The list comes from a sample in which the highest values are over-represented; it also holds similar and randomly drawn sequences.

The sequences below were run on RBM10 RRM1-ZnF (GST-tagged construct) (assay: RNAcompete 7-mer binding Z-score; higher = stronger binding preference).
Method: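 RNAcompete: 20 pmol GST-tagged RBM10 RNA-binding constructs were incubated with a designed RNA pool of about 241,000 sequences up to 41 nt (1.5 nmol) on glutathione beads for 30 min at 4 °C and washed. Bound RNAs were identified by microarray hybridisation. Each RNA 7-mer is scored by a one-sided Z-score of its enrichment, computed over probes that contain the 7-mer within longer pool sequences.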

Compared with GAUGGGA, AAUGGGA is higher in “RNAcompete 7-mer binding Z-score” value: 3.76 for the first, 4.35 for the second.

Going from UAUGGGA to CAUGGGA, the “RNAcompete 7-mer binding Z-score” value falls from 2.85 to 1.95.

Compared with GCUGGGG, AAUGGGC is lower in “RNAcompete 7-mer binding Z-score” value: 2.64 for the first, 2.5 for the second.

Going from GAUGGUA to CUCACUU, the “RNAcompete 7-mer binding Z-score” value falls from 2.28 to -0.925.

Going from UUGUUAC to GUUACCG, the “RNAcompete 7-mer binding Z-score” value rises from -0.373 to -0.0999.

Compared with GGCCGAG, UGCGAUA is lower in “RNAcompete 7-mer binding Z-score” value: 0.462 for the first, -0.223 for the second.

Compared with GCCAGAG, GGGGAGA is higher in “RNAcompete 7-mer binding Z-score” value: 0.00729 for the first, 3.3 for the second.

Going from CGGGAGA to UGGGAGA, the “RNAcompete 7-mer binding Z-score” value rises from 1.24 to 2.78.

Compared with GGGGAGC, CGGGAGG is higher in “RNAcompete 7-mer binding Z-score” value: 2.29 for the first, 3.02 for the second.

Compared with AGGGAGG, AGGGAGU is lower in “RNAcompete 7-mer binding Z-score” value: 3.68 for the first, 2.96 for the second.

Compared with UGGGAGU, GGGGAGG is higher in “RNAcompete 7-mer binding Z-score” value: 2.27 for the first, 3.64 for the second.

Going from UGGGAGC to UGGGAGG, the “RNAcompete 7-mer binding Z-score” value rises from 2.86 to 4.4.

First: GGGGAGU
Second: AGUCAGU
The “RNAcompete 7-mer binding Z-score” value of the first is higher: 2.84 for the first, 0.0105 for the second.

Compared with ACGCCGC, UCCAACU is lower in “RNAcompete 7-mer binding Z-score” value: -0.633 for the first, -0.85 for the second.

Going from GUUACGG to GAGCUGA, the “RNAcompete 7-mer binding Z-score” value falls from 0.859 to 0.417.

First: GCGCAAA
Second: AAGGCCA
The “RNAcompete 7-mer binding Z-score” value of the first is lower: -0.181 for the first, -0.00896 for the second.

First: UUCUUAG
Second: AUCCUAC
The “RNAcompete 7-mer binding Z-score” value of the first is higher: -0.698 for the first, -0.87 for the second.

Going from GUCUCAU to AGAAUCC, the “RNAcompete 7-mer binding Z-score” value falls from -0.642 to -0.785.

Going from AUACAAU to CACGCAA, the “RNAcompete 7-mer binding Z-score” value rises from -0.539 to -0.464.

First: GGGCUAU
Second: CAAAAGG
The “RNAcompete 7-mer binding Z-score” value of the first is lower: 0.849 for the first, 0.888 for the second.

Going from GAAAGGU to GAUAAGG, the “RNAcompete 7-mer binding Z-score” value falls from 4.51 to 3.91.

Compared with CGAAAGG, AGAAAGG is higher in “RNAcompete 7-mer binding Z-score” value: 2.19 for the first, 4.58 for the second.

First: GAUAAGU
Second: UGAAAGG
The “RNAcompete 7-mer binding Z-score” value of the first is lower: 0.313 for the first, 3.05 for the second.

Going from AAAAGGU to CAAAGGU, the “RNAcompete 7-mer binding Z-score” value falls from 2.33 to 1.15.

Compared with CAUAAGG, GAAAAGG is higher in “RNAcompete 7-mer binding Z-score” value: 0.335 for the first, 4.26 for the second.

Going from AAAAAGG to CACCUUG, the “RNAcompete 7-mer binding Z-score” value falls from 2 to -0.516.

First: ACUAGUG
Second: GUACCAG
The “RNAcompete 7-mer binding Z-score” value of the first is higher: 0.0983 for the first, -0.035 for the second.

Compared with ACCAGGA, CGCGGCG is higher in “RNAcompete 7-mer binding Z-score” value: 0.823 for the first, 1.25 for the second.

Compared with CGCCAUA, UGAGGGU is higher in “RNAcompete 7-mer binding Z-score” value: -0.594 for the first, 3.48 for the second.

Compared with UGAGGGG, CGAGGUU is lower in “RNAcompete 7-mer binding Z-score” value: 3.64 for the first, 0.846 for the second.

Going from UGAGGCU to CGAGGGC, the “RNAcompete 7-mer binding Z-score” value rises from 0.3 to 1.06.

Going from UGAGGGA to CGAGGGA, the “RNAcompete 7-mer binding Z-score” value falls from 4.02 to 2.84.

Compared with UGAGAGG, UGAGGGC is higher in “RNAcompete 7-mer binding Z-score” value: 1.94 for the first, 2.27 for the second.

First: CGAGGGU
Second: UGAGGAG
The “RNAcompete 7-mer binding Z-score” value of the first is higher: 3.7 for the first, 1.86 for the second.

First: AGAGGGU
Second: UAGCGGC
The “RNAcompete 7-mer binding Z-score” value of the first is higher: 2.22 for the first, -0.132 for the second.

Compared with AGAUGAU, UGACUCC is lower in “RNAcompete 7-mer binding Z-score” value: 0.287 for the first, -0.652 for the second.

Compared with AUUUAAC, GGGAGAU is higher in “RNAcompete 7-mer binding Z-score” value: -0.561 for the first, 2.7 for the second.

First: CGAAGCU
Second: GUCAGCU
The “RNAcompete 7-mer binding Z-score” value of the first is lower: -0.691 for the first, -0.425 for the second.

Compared with AGUGCCG, UCGCAAU is lower in “RNAcompete 7-mer binding Z-score” value: -0.11 for the first, -0.545 for the second.

Going from CGAACGA to GGGCAUA, the “RNAcompete 7-mer binding Z-score” value rises from -0.123 to 1.66.

First: AUACACC
Second: CUGAGGC
The “RNAcompete 7-mer binding Z-score” value of the first is lower: -0.795 for the first, -0.0155 for the second.

First: GGAGGAU
Second: GGAGGGU
The “RNAcompete 7-mer binding Z-score” value of the first is lower: 2.46 for the first, 3.97 for the second.

Going from GGAGGCU to CCCAAUG, the “RNAcompete 7-mer binding Z-score” value falls from 1.41 to -0.662.

Going from AUAGGGG to GUAGGGU, the “RNAcompete 7-mer binding Z-score” value rises from 3.9 to 4.46.

Going from CUAGGGG to UUAGGGA, the “RNAcompete 7-mer binding Z-score” value falls from 2.46 to 2.03.

First: UUAGGGU
Second: GUAGGGC
The “RNAcompete 7-mer binding Z-score” value of the first is higher: 2.78 for the first, 2.49 for the second.

First: GUAGGGG
Second: GUAGGGA
The “RNAcompete 7-mer binding Z-score” value of the first is higher: 4.54 for the first, 3.87 for the second.

First: CUAGGGU
Second: UUAGGGG
The “RNAcompete 7-mer binding Z-score” value of the first is lower: 2.25 for the first, 2.4 for the second.

First: AUAGGUG
Second: AUAGGCG
The “RNAcompete 7-mer binding Z-score” value of the first is higher: 2.64 for the first, 0.781 for the second.

Compared with GCAUACU, UACAGGU is higher in “RNAcompete 7-mer binding Z-score” value: -0.694 for the first, 0.881 for the second.

Going from AUAGCAG to ACUCGGG, the “RNAcompete 7-mer binding Z-score” value rises from 0.358 to 0.667.

Compared with ACAACCA, CAAUGUC is lower in “RNAcompete 7-mer binding Z-score” value: -0.464 for the first, -0.75 for the second.

Going from GAGACCA to GACUAAC, the “RNAcompete 7-mer binding Z-score” value falls from -0.126 to -0.626.

First: UCCUUGC
Second: GACUGGG
The “RNAcompete 7-mer binding Z-score” value of the first is lower: -0.733 for the first, 2.42 for the second.

Compared with AUAGGGC, CUAGGAG is lower in “RNAcompete 7-mer binding Z-score” value: 1.72 for the first, 0.608 for the second.

Going from AUAGGGA to AUAGGGU, the “RNAcompete 7-mer binding Z-score” value rises from 2.86 to 3.61.

First: GUAGGAC
Second: GUAGGAG
The “RNAcompete 7-mer binding Z-score” value of the first is lower: 1.4 for the first, 3.43 for the second.

Going from CCAGCAA to AUGGCAU, the “RNAcompete 7-mer binding Z-score” value rises from -0.617 to 0.514.

First: UUAAAAA
Second: GGCCUGC
The “RNAcompete 7-mer binding Z-score” value of the first is lower: -0.444 for the first, -0.428 for the second.

Compared with AAAAGCG, ACUUCUC is lower in “RNAcompete 7-mer binding Z-score” value: 0.378 for the first, -0.841 for the second.

First: UAUAAUA
Second: CGCGUGC
The “RNAcompete 7-mer binding Z-score” value of the first is lower: -0.412 for the first, -0.223 for the second.

Compared with ACGGGGC, ACGGGUG is higher in “RNAcompete 7-mer binding Z-score” value: 2.26 for the first, 3.39 for the second.

First: ACGGGGG
Second: ACGGGGA
The “RNAcompete 7-mer binding Z-score” value of the first is higher: 3.27 for the first, 3.04 for the second.

Compared with ACGGGUU, GCGGGUG is higher in “RNAcompete 7-mer binding Z-score” value: 2.65 for the first, 3.17 for the second.

Compared with ACCGGGU, ACGGGUC is higher in “RNAcompete 7-mer binding Z-score” value: 0.631 for the first, 1.19 for the second.

Compared with ACGGGGU, CUCAAUC is lower in “RNAcompete 7-mer binding Z-score” value: 4.07 for the first, -0.769 for the second.

First: ACGCUCG
Second: UUUUAUC
The “RNAcompete 7-mer binding Z-score” value of the first is higher: -0.636 for the first, -0.873 for the second.

First: CAGCCUG
Second: AGAGUGG
The “RNAcompete 7-mer binding Z-score” value of the first is lower: -0.513 for the first, 2.81 for the second.

Going from GAAGUGG to GAAGUGC, the “RNAcompete 7-mer binding Z-score” value falls from 3.46 to 0.29.

First: GAAGUGU
Second: GGAGUGA
The “RNAcompete 7-mer binding Z-score” value of the first is lower: 1.08 for the first, 2.38 for the second.

Going from GGAGUGG to CGUCCCG, the “RNAcompete 7-mer binding Z-score” value falls from 4.84 to -0.594.

Compared with CGUUCUA, UUUCUUA is higher in “RNAcompete 7-mer binding Z-score” value: -0.811 for the first, -0.727 for the second.

First: UUAUAAC
Second: GACUAUA
The “RNAcompete 7-mer binding Z-score” value of the first is lower: -0.704 for the first, -0.542 for the second.

Going from GAAGGCU to UAAGGGU, the “RNAcompete 7-mer binding Z-score” value rises from 0.621 to 3.44.

First: UAAGGCG
Second: UAAGGCU
The “RNAcompete 7-mer binding Z-score” value of the first is higher: 1.03 for the first, 0.183 for the second.

First: AAAGGGC
Second: CAAGGGG
The “RNAcompete 7-mer binding Z-score” value of the first is lower: 2.62 for the first, 2.79 for the second.

Compared with GAAGGGC, GAAGGGU is higher in “RNAcompete 7-mer binding Z-score” value: 2.98 for the first, 4.19 for the second.

Going from AAAGGGA to CAAGGGU, the “RNAcompete 7-mer binding Z-score” value falls from 4.42 to 2.65.

Compared with UAAGGGG, CAAGGGA is lower in “RNAcompete 7-mer binding Z-score” value: 3.27 for the first, 2.42 for the second.

Going from ACUUAGU to GAAUGCU, the “RNAcompete 7-mer binding Z-score” value rises from -0.435 to -0.184.

Going from AUAGAAU to CCUCGCU, the “RNAcompete 7-mer binding Z-score” value falls from -0.132 to -0.681.

Compared with UUACUAC, UGCUGUG is higher in “RNAcompete 7-mer binding Z-score” value: -0.707 for the first, -0.119 for the second.

First: UCUGACG
Second: UACCAAC
The “RNAcompete 7-mer binding Z-score” value of the first is higher: -0.535 for the first, -0.668 for the second.

Compared with GAAGGCA, GCAGGGA is higher in “RNAcompete 7-mer binding Z-score” value: 1.7 for the first, 2.92 for the second.

First: UAAGGGA
Second: UAAGGCA
The “RNAcompete 7-mer binding Z-score” value of the first is higher: 3.27 for the first, 0.888 for the second.

First: GAAGGGA
Second: UAAGGGC
The “RNAcompete 7-mer binding Z-score” value of the first is higher: 4.52 for the first, 1.49 for the second.

Going from CCUCAUC to CCACGUA, the “RNAcompete 7-mer binding Z-score” value rises from -0.737 to -0.578.

First: GGACAGU
Second: GGACAGG
The “RNAcompete 7-mer binding Z-score” value of the first is lower: 0.842 for the first, 3.3 for the second.

Going from CGGCGGG to GGGCGAC, the “RNAcompete 7-mer binding Z-score” value falls from 2.07 to 1.81.

First: AGACAGG
Second: GGGCGAA
The “RNAcompete 7-mer binding Z-score” value of the first is lower: 1.59 for the first, 2.22 for the second.

Compared with GGGCAGG, GGGCGAG is lower in “RNAcompete 7-mer binding Z-score” value: 3.39 for the first, 3.37 for the second.

Compared with GGGCAGA, AGGCAGG is lower in “RNAcompete 7-mer binding Z-score” value: 2.45 for the first, 1.8 for the second.

Compared with UGGCGGG, UGGCGGU is lower in “RNAcompete 7-mer binding Z-score” value: 3.47 for the first, 1.49 for the second.
